# Article PMC5540273 (PLoS ONE, 2017)
# pKd: −log10 of the molar value.
# System: ICK
# 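Further: kd values determined as follow-up on hits from a single-replicate KINOMEscan panel screen.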
row,Structure (SMILES),pKd
1,Cl.NC(=O)c1cccc(Nc2nccc(Nc3ccc(Oc4cccc(Cl)c4)c(Cl)c3)n2)c1 [GW659008],< 5.00
2,O=C(Nc1n[nH]c2nc(-c3nccs3)c(Br)cc12)C1CCCC1 [SB-742609],6.66
3,Cc1cc(N2Cc3ccccc3C2)nc(Nc2ccc(S(=O)(=O)N3CCOCC3)cc2)n1.Cl [GSK1669917],< 5.00
4,CS(=O)(=O)c1ccc(-c2nc3n(c2-c2ccncc2)CCC3)cc1 [SKF-105942],< 5.00

# System: IRAK3
row,Structure (SMILES),pKd
1,CS(=O)(=O)c1ccc(-c2c(-c3ncn[nH]3)sc(N3CCOCC3)c2C#N)cc1,< 5.00
2,Cc1ccc(NC(=O)Nc2cc(C(C)(C)C)nn2-c2ccccc2)cc1 [GSK1014915],< 5.00
3,CCn1c(-c2ccccn2)nc2cnccc21 [SB-736398],5.12
4,Cc1ccc(NC(=O)Nc2cccc(Cl)c2)cc1-c1ccc(C(=O)Nc2ccncc2)cc1 [GSK1398468],< 5.00
5,Cc1ccc(NC(=O)Nc2cccc(C(F)(F)F)c2)cc1 [GSK955403],< 5.00

# System: JAK1(JH2domain-pseudokinase)
row,Structure (SMILES),pKd
1,Cc1cccc(-c2nc(Nc3ccc4[nH]ncc4c3)c3ccccc3n2)n1 [GW857175],6.19
2,Cc1nnc(-c2ccc3occ(-c4ccc(S(C)=O)cc4)c3c2)[nH]1 (stereo not shown),6.72
3,COc1ccc2nc(-c3cccc(C)n3)nc(Nc3ccncc3)c2c1 [GSK204919],6.59

# System: JAK2(JH1domain-catalytic)
row,Structure (SMILES),pKd
1,COc1ccc(CNC(=O)NC2CCN(c3ccnc(Nc4cc(OC)c(OC)c(OC)c4)n3)C2)cc1 (stereo not shown) [GSK1379748],6.46
2,O=S(=O)(c1ccc(-c2ccnc3[nH]ccc23)cc1)N1CCCC1 [GSK846226],6.44
3,Cl.NC(=O)c1cccc(Nc2nccc(Nc3ccc(Oc4cccc(Cl)c4)c(Cl)c3)n2)c1 [GW659008],6.40
4,Cc1cccc(-c2cc(Nc3ccncc3)c3ccccc3n2)n1 [GSK223675],< 5.00

# System: KIT
row,Structure (SMILES),pKd
1,Cc1ccc(NC(=O)Nc2cc(C(C)(C)C)nn2-c2ccccc2)cc1 [GSK1014915],6.59
2,Cc1ccc(NC(=O)Nc2cccc(Cl)c2)cc1-c1ccc(C(=O)Nc2ccncc2)cc1 [GSK1398468],6.74
3,Cc1ccc(NC(=O)Nc2cccc(C(F)(F)F)c2)cc1 [GSK955403],6.62
